Consider 2 sequences from publication PMC7862700, “An all-to-all approach to the identification of sequence-specific readers for epigenetic DNA modifications on cytosine”.

Common to all, as to test: DAPPL (digital affinity profiling via proximity ligation, sequencing); 10 mM Tris-HCl pH 7.5, 50 mM NaCl, 1 mM DTT, 4% glycerol, room temperature, 30 min; GST-TFs on glutathione beads, 16-mer random dsDNA library, 0.1% formaldehyde crosslink after washing; high values mean tight binding
Common to all, as to conditions: protein: recombinant; tags: N-terminal GST; dsDNA, one strand shown

Test [1] concerns the target T1, FLI1 (Homo sapiens, UniProt Q01543 1-452).
T1 sequence: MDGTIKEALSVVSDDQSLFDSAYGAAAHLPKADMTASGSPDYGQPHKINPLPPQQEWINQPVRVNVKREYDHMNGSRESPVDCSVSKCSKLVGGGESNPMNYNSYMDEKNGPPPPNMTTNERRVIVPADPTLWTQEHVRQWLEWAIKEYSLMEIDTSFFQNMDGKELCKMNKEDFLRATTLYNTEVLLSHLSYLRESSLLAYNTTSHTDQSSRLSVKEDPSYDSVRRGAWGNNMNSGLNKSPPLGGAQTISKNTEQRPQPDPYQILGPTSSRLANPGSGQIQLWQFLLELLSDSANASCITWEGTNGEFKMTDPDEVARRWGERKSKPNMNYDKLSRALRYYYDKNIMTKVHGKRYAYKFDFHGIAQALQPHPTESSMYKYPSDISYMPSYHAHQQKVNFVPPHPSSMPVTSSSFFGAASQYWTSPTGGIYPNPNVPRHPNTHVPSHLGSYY
Summed up: (§1)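 Each value of binding signal is a hexamer's read frequency for a factor divided by the same hexamer's frequency in the tag-only sample. Barcoded, bead-captured GST fusions of human transcription factors made in yeast were pooled with that sample and incubated with 200 nmole of a random double-stranded 16-mer DNA library in Tris/NaCl/DTT/glycerol buffer at room temperature for 30 min. Washing, 0.1% formaldehyde crosslinking, proximity ligation, PCR and Illumina NextSeq500 sequencing followed.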

Test [2] has as its target T2, ELK1 (Homo sapiens, UniProt P19419 1-428).
T2 sequence: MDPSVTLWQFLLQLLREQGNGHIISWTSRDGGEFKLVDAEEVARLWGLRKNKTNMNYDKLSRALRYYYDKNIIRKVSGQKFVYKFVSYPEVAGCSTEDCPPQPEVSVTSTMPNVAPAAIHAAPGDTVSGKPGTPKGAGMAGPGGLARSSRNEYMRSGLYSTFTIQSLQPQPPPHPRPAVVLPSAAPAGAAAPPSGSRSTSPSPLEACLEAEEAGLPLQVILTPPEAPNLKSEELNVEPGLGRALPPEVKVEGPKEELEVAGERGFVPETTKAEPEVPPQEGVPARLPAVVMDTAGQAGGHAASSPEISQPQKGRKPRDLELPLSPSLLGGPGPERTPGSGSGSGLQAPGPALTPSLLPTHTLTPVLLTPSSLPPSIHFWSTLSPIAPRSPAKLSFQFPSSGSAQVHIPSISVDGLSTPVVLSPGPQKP
Summed up:
as §1

Test [3] has as its target T3, GABPA (Homo sapiens, UniProt Q06546 1-454).
T3 sequence: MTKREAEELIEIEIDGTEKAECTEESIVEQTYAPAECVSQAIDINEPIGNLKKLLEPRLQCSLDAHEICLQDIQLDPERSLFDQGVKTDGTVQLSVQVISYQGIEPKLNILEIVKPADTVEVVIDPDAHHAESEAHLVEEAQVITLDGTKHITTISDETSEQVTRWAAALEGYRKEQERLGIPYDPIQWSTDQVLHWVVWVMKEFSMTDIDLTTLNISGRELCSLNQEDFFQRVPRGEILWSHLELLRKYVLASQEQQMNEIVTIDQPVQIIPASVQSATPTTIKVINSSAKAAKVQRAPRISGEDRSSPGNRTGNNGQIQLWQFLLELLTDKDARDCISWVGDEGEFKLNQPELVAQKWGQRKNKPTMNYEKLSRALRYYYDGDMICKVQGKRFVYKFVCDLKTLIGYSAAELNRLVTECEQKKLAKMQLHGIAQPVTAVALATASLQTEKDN
The method in brief: as §1

Test [4] addresses T4, ERG (Homo sapiens, UniProt P11308 1-479).
T4 sequence: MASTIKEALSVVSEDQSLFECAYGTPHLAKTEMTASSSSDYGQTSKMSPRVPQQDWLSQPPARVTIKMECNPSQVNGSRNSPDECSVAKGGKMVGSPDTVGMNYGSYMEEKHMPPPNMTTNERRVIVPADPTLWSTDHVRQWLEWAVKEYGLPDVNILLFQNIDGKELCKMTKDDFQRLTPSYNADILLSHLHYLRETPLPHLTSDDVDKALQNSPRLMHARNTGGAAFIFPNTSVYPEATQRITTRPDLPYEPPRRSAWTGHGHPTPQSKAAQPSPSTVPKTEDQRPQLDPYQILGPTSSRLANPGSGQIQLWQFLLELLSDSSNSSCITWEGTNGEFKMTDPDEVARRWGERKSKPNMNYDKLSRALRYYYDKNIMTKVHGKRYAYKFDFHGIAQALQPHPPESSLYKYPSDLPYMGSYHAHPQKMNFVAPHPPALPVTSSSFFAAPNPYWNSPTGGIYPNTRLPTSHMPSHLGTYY
The method in brief:
as §1

Test [5] has as its target ELF1 (Homo sapiens, UniProt P32519 1-619). The method in brief:
as §1

Test [6] concerns the target T5, EHF (Homo sapiens, UniProt Q9NZC4 1-300).
T5 sequence: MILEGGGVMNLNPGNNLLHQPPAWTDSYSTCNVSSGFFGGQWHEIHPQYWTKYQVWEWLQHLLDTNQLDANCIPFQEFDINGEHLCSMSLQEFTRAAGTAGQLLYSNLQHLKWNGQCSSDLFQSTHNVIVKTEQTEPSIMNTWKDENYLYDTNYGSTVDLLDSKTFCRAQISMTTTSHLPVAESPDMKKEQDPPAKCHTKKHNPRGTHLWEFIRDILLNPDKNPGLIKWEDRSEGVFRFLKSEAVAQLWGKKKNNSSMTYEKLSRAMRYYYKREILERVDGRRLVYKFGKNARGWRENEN
Summed up: as §1

Test [7] concerns the target SPI1 (Homo sapiens, UniProt P17947 1-270). The method in brief: as §1
For test [8], the target named is SPIB (Homo sapiens, UniProt Q01892 1-262). Summed up: as §1
Test [9] concerns the target T6, ELK3 (Homo sapiens, UniProt P41970 1-407).
T6 sequence: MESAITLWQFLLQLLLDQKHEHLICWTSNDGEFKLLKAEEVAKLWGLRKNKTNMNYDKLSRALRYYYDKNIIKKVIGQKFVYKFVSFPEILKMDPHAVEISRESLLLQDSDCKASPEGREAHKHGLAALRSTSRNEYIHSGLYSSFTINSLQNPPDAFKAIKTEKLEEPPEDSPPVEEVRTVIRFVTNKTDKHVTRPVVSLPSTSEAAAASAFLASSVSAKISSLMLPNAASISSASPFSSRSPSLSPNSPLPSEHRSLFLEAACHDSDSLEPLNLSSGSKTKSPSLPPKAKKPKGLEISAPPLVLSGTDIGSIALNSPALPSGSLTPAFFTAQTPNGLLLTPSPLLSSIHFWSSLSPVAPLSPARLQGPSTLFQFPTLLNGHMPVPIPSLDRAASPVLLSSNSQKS
Summed up:
as §1

In test [10] the target is T7, FEV (Homo sapiens, UniProt Q99581 1-238).
T7 sequence: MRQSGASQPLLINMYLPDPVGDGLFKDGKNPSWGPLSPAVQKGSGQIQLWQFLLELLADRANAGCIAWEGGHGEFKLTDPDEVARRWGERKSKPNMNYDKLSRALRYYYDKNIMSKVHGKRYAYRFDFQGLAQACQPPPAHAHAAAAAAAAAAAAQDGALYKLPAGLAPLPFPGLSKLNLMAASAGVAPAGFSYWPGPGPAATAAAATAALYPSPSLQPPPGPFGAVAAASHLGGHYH
The method in brief:
as §1

Test [11] has as its target ETV5 (Homo sapiens, UniProt P41161 1-510). Summed up: as §1
In test [12] the target is T8, SPIC (Homo sapiens, UniProt Q8N5J4 1-248).
T8 sequence: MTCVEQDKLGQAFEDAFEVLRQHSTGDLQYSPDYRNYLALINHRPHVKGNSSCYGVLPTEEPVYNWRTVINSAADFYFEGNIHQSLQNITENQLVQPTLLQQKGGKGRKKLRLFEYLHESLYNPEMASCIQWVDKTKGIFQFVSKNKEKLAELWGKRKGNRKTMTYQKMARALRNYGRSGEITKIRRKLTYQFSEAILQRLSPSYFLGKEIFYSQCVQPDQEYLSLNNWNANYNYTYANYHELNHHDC
The method in brief:
as §1

In test [13] the target is ELF4 (Homo sapiens, UniProt Q99607 1-663). The method in brief: as §1
The target in test [14] is T9, ELK4 (Homo sapiens, UniProt P28324-2 1-405).
T9 sequence: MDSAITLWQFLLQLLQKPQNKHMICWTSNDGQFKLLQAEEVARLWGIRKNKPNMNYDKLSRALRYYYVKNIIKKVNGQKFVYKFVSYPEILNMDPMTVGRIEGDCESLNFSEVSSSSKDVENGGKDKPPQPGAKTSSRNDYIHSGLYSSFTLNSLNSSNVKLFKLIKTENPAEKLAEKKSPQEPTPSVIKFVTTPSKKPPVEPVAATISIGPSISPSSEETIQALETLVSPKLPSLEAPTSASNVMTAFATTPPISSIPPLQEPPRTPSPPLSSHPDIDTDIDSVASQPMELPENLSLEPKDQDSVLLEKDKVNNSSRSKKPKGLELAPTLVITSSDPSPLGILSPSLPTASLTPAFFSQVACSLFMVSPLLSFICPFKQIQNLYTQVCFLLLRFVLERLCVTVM
The method in brief: as §1

Test [15] has as its target T10, ETV2 (Homo sapiens, UniProt O00321 1-342).
T10 sequence: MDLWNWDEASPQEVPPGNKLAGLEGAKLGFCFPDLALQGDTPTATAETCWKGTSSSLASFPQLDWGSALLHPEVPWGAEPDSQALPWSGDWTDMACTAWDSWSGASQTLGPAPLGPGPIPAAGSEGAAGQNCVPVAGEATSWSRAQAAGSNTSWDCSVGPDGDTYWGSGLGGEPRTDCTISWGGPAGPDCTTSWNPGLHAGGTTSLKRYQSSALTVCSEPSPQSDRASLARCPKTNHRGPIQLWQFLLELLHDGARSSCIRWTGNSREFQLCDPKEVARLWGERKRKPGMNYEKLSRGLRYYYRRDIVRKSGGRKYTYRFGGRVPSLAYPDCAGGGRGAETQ
The method in brief: as §1

The target of test [16] is T11, ELF3 (Homo sapiens, UniProt P78545 1-371).
T11 sequence: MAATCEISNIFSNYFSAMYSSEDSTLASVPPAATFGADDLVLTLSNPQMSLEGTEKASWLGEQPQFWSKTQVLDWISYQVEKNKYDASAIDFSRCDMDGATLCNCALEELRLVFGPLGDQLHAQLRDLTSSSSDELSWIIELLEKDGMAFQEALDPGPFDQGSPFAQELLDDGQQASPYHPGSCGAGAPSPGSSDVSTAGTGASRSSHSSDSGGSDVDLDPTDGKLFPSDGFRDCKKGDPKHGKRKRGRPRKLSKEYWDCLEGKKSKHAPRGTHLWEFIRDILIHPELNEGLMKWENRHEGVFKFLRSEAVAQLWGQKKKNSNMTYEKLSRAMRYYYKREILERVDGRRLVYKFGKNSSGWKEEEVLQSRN
Summed up:
as §1

Test [17] deals with ETV1 (Homo sapiens, UniProt P50549 1-477). The method in brief: as §1
ETV1, sequence (P50549 whole entry): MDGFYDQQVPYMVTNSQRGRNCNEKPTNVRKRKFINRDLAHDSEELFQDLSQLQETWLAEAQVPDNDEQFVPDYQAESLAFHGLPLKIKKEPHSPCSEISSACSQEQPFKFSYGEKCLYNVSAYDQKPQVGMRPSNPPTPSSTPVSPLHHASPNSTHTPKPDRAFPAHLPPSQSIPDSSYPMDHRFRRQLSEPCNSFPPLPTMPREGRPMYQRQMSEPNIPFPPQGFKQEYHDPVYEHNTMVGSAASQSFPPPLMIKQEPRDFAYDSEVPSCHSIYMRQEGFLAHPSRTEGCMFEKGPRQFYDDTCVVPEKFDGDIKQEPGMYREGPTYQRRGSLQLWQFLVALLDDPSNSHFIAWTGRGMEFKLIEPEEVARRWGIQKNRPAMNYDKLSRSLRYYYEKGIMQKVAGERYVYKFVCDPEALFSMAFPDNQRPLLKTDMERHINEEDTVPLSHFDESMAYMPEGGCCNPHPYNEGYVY

ELF4, sequence (Q99607 whole entry): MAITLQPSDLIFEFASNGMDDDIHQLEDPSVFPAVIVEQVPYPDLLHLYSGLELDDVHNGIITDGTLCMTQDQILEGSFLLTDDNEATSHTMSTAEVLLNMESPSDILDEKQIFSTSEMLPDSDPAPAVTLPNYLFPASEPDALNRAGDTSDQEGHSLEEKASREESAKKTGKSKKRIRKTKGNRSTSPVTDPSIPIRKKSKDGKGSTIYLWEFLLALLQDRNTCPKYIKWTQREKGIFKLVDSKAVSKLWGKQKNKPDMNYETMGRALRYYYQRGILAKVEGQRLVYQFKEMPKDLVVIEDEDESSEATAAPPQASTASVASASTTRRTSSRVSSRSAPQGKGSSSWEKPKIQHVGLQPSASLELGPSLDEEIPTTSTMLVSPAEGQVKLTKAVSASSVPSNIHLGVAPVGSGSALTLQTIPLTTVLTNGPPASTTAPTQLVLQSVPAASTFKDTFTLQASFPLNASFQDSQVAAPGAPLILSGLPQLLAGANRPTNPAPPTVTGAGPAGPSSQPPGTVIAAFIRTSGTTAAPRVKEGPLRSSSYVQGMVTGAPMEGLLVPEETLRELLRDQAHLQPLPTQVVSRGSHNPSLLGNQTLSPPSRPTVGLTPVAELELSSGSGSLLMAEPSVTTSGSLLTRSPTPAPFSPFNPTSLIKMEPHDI
ELF1, sequence (P32519 whole entry): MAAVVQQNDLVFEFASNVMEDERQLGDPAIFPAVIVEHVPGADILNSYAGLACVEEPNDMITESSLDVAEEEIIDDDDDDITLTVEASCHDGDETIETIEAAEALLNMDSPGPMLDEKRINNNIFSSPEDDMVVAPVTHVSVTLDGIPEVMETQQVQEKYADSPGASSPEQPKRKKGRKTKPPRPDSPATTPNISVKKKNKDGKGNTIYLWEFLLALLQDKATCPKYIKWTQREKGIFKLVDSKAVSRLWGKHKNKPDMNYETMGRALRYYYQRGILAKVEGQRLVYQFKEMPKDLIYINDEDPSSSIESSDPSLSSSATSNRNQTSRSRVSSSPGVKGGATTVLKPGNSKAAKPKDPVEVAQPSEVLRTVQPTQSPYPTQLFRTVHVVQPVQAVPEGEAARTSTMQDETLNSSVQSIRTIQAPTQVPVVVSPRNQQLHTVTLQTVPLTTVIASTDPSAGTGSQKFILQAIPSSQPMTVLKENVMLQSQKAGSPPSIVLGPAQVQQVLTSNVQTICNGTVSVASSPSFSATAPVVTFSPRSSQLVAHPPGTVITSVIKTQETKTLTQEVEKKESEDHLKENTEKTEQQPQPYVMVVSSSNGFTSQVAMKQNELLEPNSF
SPIB, sequence (Q01892 whole entry): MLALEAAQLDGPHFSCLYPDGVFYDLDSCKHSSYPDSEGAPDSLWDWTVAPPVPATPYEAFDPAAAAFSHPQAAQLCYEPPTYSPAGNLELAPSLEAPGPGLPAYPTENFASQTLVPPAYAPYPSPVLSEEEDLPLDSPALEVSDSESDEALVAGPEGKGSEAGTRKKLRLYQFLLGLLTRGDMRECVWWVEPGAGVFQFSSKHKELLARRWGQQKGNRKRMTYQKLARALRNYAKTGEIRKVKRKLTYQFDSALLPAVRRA
ETV5, sequence (P41161 whole entry): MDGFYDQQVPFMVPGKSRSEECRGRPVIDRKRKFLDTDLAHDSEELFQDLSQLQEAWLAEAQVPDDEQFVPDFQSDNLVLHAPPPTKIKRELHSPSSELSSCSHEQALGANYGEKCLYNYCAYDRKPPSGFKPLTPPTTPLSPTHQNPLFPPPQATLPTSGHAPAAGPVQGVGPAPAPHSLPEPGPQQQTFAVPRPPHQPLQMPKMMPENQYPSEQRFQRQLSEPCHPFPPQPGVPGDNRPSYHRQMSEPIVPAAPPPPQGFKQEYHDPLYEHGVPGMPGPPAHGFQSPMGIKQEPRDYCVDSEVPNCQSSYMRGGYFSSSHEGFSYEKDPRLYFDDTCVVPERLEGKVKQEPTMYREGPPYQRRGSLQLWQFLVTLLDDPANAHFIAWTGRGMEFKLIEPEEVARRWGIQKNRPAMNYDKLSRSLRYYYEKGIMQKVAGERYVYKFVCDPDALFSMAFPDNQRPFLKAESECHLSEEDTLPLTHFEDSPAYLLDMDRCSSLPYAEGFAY

As to GTACAC, the binding signal in test [1] is 1.18 fold enrichment (6-mer frequency, TF over GST control); in test [2] it was 1.31 fold enrichment (6-mer frequency, TF over GST control); in test [3], 1.18 fold enrichment (6-mer frequency, TF over GST control); in test [4] it was 1.29 fold enrichment (6-mer frequency, TF over GST control); in test [5], 1.17 fold enrichment (6-mer frequency, TF over GST control); in test [6] it was 1.14 fold enrichment (6-mer frequency, TF over GST control). Besides, the binding signal in test [7] was 1.18 fold enrichment (6-mer frequency, TF over GST control); in [8] it was 1.18 fold enrichment (6-mer frequency, TF over GST control); in test [9], 1.23 fold enrichment (6-mer frequency, TF over GST control); in [10], 1.2 fold enrichment (6-mer frequency, TF over GST control); in [11] it was 1.27 fold enrichment (6-mer frequency, TF over GST control); in test [12], 1.33 fold enrichment (6-mer frequency, TF over GST control). The binding signal in test [13] was 1.29 fold enrichment (6-mer frequency, TF over GST control); in test [14], 1.23 fold enrichment (6-mer frequency, TF over GST control); in test [15] it was 1.17 fold enrichment (6-mer frequency, TF over GST control); in test [16] it was 1.26 fold enrichment (6-mer frequency, TF over GST control); in [17], 1.2 fold enrichment (6-mer frequency, TF over GST control).
For the sequence TGTGAC, the binding signal in test [1] was 1.05 fold enrichment (6-mer frequency, TF over GST control); in test [2], 1.09 fold enrichment (6-mer frequency, TF over GST control); in [3], 1.15 fold enrichment (6-mer frequency, TF over GST control); in test [4], 1.08 fold enrichment (6-mer frequency, TF over GST control); in [5], 1.16 fold enrichment (6-mer frequency, TF over GST control); in [6], 1.01 fold enrichment (6-mer frequency, TF over GST control). The binding signal in [7] is 1.17 fold enrichment (6-mer frequency, TF over GST control); in test [8] it was 1.22 fold enrichment (6-mer frequency, TF over GST control); in test [9] it was 1.1 fold enrichment (6-mer frequency, TF over GST control); in test [10], 1.14 fold enrichment (6-mer frequency, TF over GST control); in test [11], 1.15 fold enrichment (6-mer frequency, TF over GST control); in [12], 1.14 fold enrichment (6-mer frequency, TF over GST control). Moreover, the binding signal is 1.19 fold enrichment (6-mer frequency, TF over GST control) in test [13]; 1.2 fold enrichment (6-mer frequency, TF over GST control) in test [14]; 1.09 fold enrichment (6-mer frequency, TF over GST control) in test [15]; 1.16 fold enrichment (6-mer frequency, TF over GST control) in test [16]; 1.04 fold enrichment (6-mer frequency, TF over GST control) in [17].
